The subject of this test is DRIVER-selected RNA biosensor (aptazyme) pool. As to the kind of experiment: maximum fold change of ribozyme cleavage across biosensor pool versus no-compound control; higher = stronger biosensor response (ligand inhibits cleavage). Conditions: 10 µM. Put shortly:
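Values are the maximum fold change of cleavage over all biosensors in a CleaveSeq assay, defined as the cleaved:uncleaved read-fraction ratio against a no-compound condition after correction with reference sequences. The 1,730 array-resynthesized ribozyme biosensors were T7-transcribed for 15–30 min at 37°C with 9 mM rNTPs and a single compound at 10 µM final, then reverse-transcribed at 50°C. Read counts came from Illumina sequencing of PCR-barcoded cleaved and uncleaved products.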
`N#C/C(=Cc1c(Oc2ccc(cc2)Br)nc2n(c1=O)cccc2)/C(=O)N1CCOCC1` came in with a maximum fold change of 4.23.
As for `COc1ccc(-c2cn3c(C)c(C(=O)NCCCOC(C)C)sc3n2)cc1`, the figure is 2.79.
For the compound `CC1CCC(NC(=O)c2cc(C3CC3)n[nH]2)CC1` (stereo unspecified), the maximum fold change amounted to 1.87.
As for `CCOC(=O)c1c(C)c(-c2ccccc2)n(CC(=O)NCCN(C)C)c1C`, the figure is 2.04; as for `CC(NC(=O)/C=C/c1ccccc1Cl)c1ccccc1` (stereo unspecified), 2.1.
As for `CCOCCCNC(=O)/C(C#N)=C/c1c(Oc2ccc(Br)cc2)nc2ccccn2c1=O`, the figure is 3.31.
As for `COc1ccc(CCNC(=O)c2nnc(Cc3ccc(Cl)cc3Cl)o2)cc1OC`, the figure is 2.09; as for `Cc1ccc(-c2noc(CCC(=O)NCc3ccc(F)cc3Cl)n2)cc1`, 3.35; as for `CN1C(=O)c2ccccc2C(C(=O)O)C1c1c[nH]c2ccccc12` (stereo unspecified), 2.39.
The compound `Cc1cccc(-c2nc3n(n2)C(c2ccccc2Cl)C2=C(CC(C)(C)CC2=O)N3)c1` (stereo unspecified) gave a maximum fold change of 1.83.
As for `COc1cc(OC)c(OC)cc1/C=C1N=C(c2ccco2)OC1=O`, the figure is 2.19.
As for `COCCNC(=O)C1c2ccccc2C(=O)N(CCOC)C1c1c[nH]c2ccccc12` (stereo unspecified), the figure is 2.7.
Compound `Cc1ccccc1-c1nnc(SCC(=O)N2CCC(C)CC2)o1` returned a maximum fold change of 1.91.
As for `CCOC(=O)N1CCC(NC(=O)c2ccc(CS(=O)c3cccc(C)c3)o2)CC1` (stereo unspecified), the figure is 2.53.
As for `Cc1ccc(S(=O)(=O)NCC2CCC(C(=O)NCC(C)c3ccccc3)CC2)cc1` (stereo unspecified), the figure is 4.21; as for `CCOC(=O)c1cnc2c(C)c(Cl)ccc2c1NCCCN1CCOCC1`, 12.1.
Compound `NC(=O)c1nc2n(c1N)CCCCC2` displayed a maximum fold change of 2.43.
As for `CC(C)CCNC(=O)Cn1c2c(c(-c3ccccc3Cl)cc1=O)CCC2`, the figure is 2.06; as for `OCCCN/C=C/1C(=O)CC(CC1=O)c1ccc(cc1)OC` (stereo unspecified), 1.74.
As for `COc1ccc(S(=O)(=O)Nc2cccnc2)cc1`, the figure is 2.43; as for `O=C(NCc1cccc(Cl)c1)c1cnc2ccccn2c1=O`, 7.03; as for `CCOC(=O)c1cnc(SCc2cccc(C)c2)nc1N`, 7.72.
Compound `COc1ccccc1OCCCn1cccc1/C=C1\C(=N)N2N=C(N3CCOCC3)SC2=NC1=O` showed a maximum fold change of 2.03.
As for `c1ccc2nc3c(nc2c1)c1ccccc1n3CN1CCCCC1`, the figure is 10.9; as for `Clc1ccc2nc3c4ccccc4cnn3c2c1`, 3.12.
In the case of `Cc1[nH]c2ccccc2c1/C=C1\C(=N)N2N=C(N3CCC(C)CC3)SC2=NC1=O`, the maximum fold change was 3.17.
As for `COc1ccc(-c2nc(CS(=O)(=O)CC(=O)NC3CCC(C)CC3)c(C)o2)cc1` (stereo unspecified), the figure is 2.18.
On to `CCOc1ccccc1-n1cc2c(c1-c1cccc(C)c1)c(=O)n(C)c(=O)n2C`, for which the maximum fold change was found to be 1.83.
On to `CCOC(=O)C1=C(C)Nc2nc(-c3cccs3)nn2C1c1ccc(C#N)cc1` (stereo unspecified), for which the maximum fold change was determined as 1.85.
As for `COc1ccccc1/C=C1N=C(c2ccc(Br)cc2)OC1=O`, the figure is 2.7.
As for `CCc1ccc(C2c3c(-c4ccccc4O)n[nH]c3C(=O)N2CC2CCCO2)cc1` (stereo unspecified), the figure is 1.83.

Source of the values: the supplement of paper PMC9477273.
